Measurements from the supplement of paper PMC6555819.

Experiments:
Assay in all cases: PBM binding z-score (relative to random genomic background probes); higher = stronger binding; sequences stand for … in GC…GCGATTGACAGCGTAGAATGAAGG
[1] = system: FXR:RXRa (NR concentration 270 nM, RXRa partner concentration 90 nM)
Procedure, shortened: (§1)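 Custom Agilent 4×180K protein-binding microarrays carried double-stranded probes, each with a 34-nt variable region. These regions held direct-repeat seeds, single-nucleotide variants, half-site ablations and random human genomic background sequences. Ligand-free nuclear receptor dimers were incubated on the arrays for 1 h, antibodies against each partner (one per run) detected binding, and scanned fluorescence was regression-normalized. Binding z-scores take the random background probes as reference.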

[2] = system: LXRa:RXRa (NR concentration 270 nM, RXRa partner concentration 90 nM)
Procedure, shortened: as §1

[3] = system: LXRa homodimer (NR concentration 270 nM)
Procedure, shortened: as §1

[4] = system: LXRb:RXRa (NR concentration 270 nM, RXRa partner concentration 90 nM)
Procedure, shortened: as §1

[5] = system: LXRb homodimer (NR concentration 270 nM)
Procedure, shortened: as §1

[6] = system: PPARa:RXRa (NR concentration 270 nM, RXRa partner concentration 90 nM)
Procedure, shortened: as §1

[7] = system: PPARg:RXRa (NR concentration 180 nM, RXRa partner concentration 90 nM)
Procedure, shortened: as §1

[8] = system: PPARg:RXRa 270nM:90nM, anti-RXR (NR concentration 270 nM, RXRa partner concentration 90 nM)
Procedure, shortened: as §1

[9] = system: PPARg:RXRa 30nM:10nM, anti-RXR (NR concentration 30 nM, RXRa partner concentration 10 nM)
Procedure, shortened: as §1

[10] = system: PPARg:RXRa 90nM:30nM, anti-RXR (NR concentration 90 nM, RXRa partner concentration 30 nM)
Procedure, shortened: as §1

[11] = system: PPARg:RXRa DBDmut IVT, anti-RXR (DBD mutation: RXRa K156A/R161A, NR concentration 270 nM, RXRa partner concentration 90 nM)
Procedure, shortened: as §1

[12] = system: PPARg:RXRa IVT, anti-PPARg (NR concentration 270 nM, RXRa partner concentration 90 nM)
Procedure, shortened: as §1

[13] = system: PPARg DBDmut:RXRa IVT, anti-PPARg (DBD mutation: PPARg1 K132A/R137A, NR concentration 270 nM, RXRa partner concentration 90 nM)
Procedure, shortened: as §1

[14] = system: PPARg DBDmut IVT, anti-PPARg (DBD mutation: PPARg1 K132A/R137A, NR concentration 270 nM)
Procedure, shortened: as §1

[15] = system: PPARg homodimer (NR concentration 180 nM)
Procedure, shortened: as §1

[16] = system: PXR:RXRa (NR concentration 270 nM, RXRa partner concentration 90 nM)
Procedure, shortened: as §1

[17] = system: PXR homodimer (NR concentration 270 nM)
Procedure, shortened: as §1

[18] = system: RARa:RXR (NR concentration 270 nM, RXRa partner concentration 90 nM)
Procedure, shortened: as §1

[19] = system: RARa homodimer (NR concentration 270 nM)
Procedure, shortened: as §1

[20] = system: RARb:RXRa (NR concentration 270 nM, RXRa partner concentration 90 nM)
Procedure, shortened: as §1

Sequence	PBM binding z-score [1]	PBM binding z-score [2]	PBM binding z-score [3]	PBM binding z-score [4]	PBM binding z-score [5]	PBM binding z-score [6]	PBM binding z-score [7]	PBM binding z-score [8]	PBM binding z-score [9]	PBM binding z-score [10]	PBM binding z-score [11]	PBM binding z-score [12]	PBM binding z-score [13]	PBM binding z-score [14]	PBM binding z-score [15]	PBM binding z-score [16]	PBM binding z-score [17]	PBM binding z-score [18]	PBM binding z-score [19]	PBM binding z-score [20]
TCAGACAGGTGATGGTAACTCAGGTACGCAGTCG	0.415	0.602	0.0587	0.648	-0.117	1.16	0.601	1.7	3.35	2.55	2.18	0.496	-0.328	-0.349	0.0712	0.333	0.496	0.242	0.298	0.566
CAAACTATGTCAAGAGGTCAAAGTCCGCTTCCCG	5.04	5.63	5.89	4.97	2.01	5.33	5.62	6.27	4.55	6	4.61	4.88	1.22	0.601	4.01	5.64	2.84	6.21	2.09	4.3
CGTCAAAGTTGAACTAAGGTAACGTAAAGCACGC	2.71	3.29	3.88	1.57	0.134	2.26	1.45	2.65	0.653	2.03	0.422	1.2	1.41	0.838	0.99	2.35	0.717	2.08	0.0339	2.17
TTACCACGGTGAAAGGTCGTTGATGCACGCCTTG	1.82	1.94	0.347	1.79	-0.318	4.03	6.35	6.53	5.02	6.87	0.591	3.21	0.23	0.773	1.78	2.43	0.446	2.56	0.421	1.94
CTCGAAAGGTCGGTTGAGCTGAGTATACGGATAA	1.24	0.827	-0.605	0.855	-0.258	2	0.00937	0.523	-0.12	0.207	0.0426	0.318	-0.21	-0.532	0.0115	0.392	-0.439	0.834	0.167	2.58
ACTAGTTGGTCAGCTGTGGTCACACACAATTCGG	0.168	-0.0982	-0.159	-0.0787	-0.362	0.0515	0.536	0.0705	-0.147	-0.158	1.14	0.902	0.0939	0.115	0.101	0.312	-0.402	0.442	0.116	1.23
CGTCCAAGGTCGGAGAGGTCAGTGAATGCCGAGT	2.9	3.06	1.09	2.53	-0.761	3.1	0.524	2.01	0.133	1.16	0.725	1.17	-0.739	-1.35	1.93	4.6	7.89	3.59	1.21	3.76
TAGCCTAGGTCATTCAGGGCCCAGTATAGAAAGC	4.66	3.59	0.608	2.37	0.858	3.62	1.96	2.34	0.126	1.56	1.83	2.54	0.246	-0.28	1.19	1.88	-0.155	2.32	-0.0549	3.54
ATATGTAGGTTATCGGGGCATTCAGTTTGCGCAT	1.18	1.49	0.936	2.57	1.81	3.95	5.76	5	2.48	4.06	7.24	7.25	3.45	3.12	2.07	1.72	3	1.04	1.6	1.7
TATATTAGTTGATTAGGGCAACCGAAACAGCGGA	0.381	0.319	0.79	0.365	1.33	0.535	0.578	0.666	1.02	0.819	0.409	2.01	2.25	1.83	1.16	0.636	0.89	0.181	2.13	1.16
CCGACTGGGGCAGAAAGGTTATCATACCATCCGG	0.492	0.483	0.0667	0.849	-0.748	2.05	1.7	2.27	0.694	2.13	1.78	1.73	-1.01	-1.06	0.664	0.873	0.149	1.85	-0.196	1.68
ATCTCTAGGTAAGACTCAGTTCATTGAAGAACGC	0.66	1.1	1.32	0.779	1.11	0.841	0.175	0.381	0.0967	0.482	2.32	1.16	1.33	1.23	1.13	2.6	4.35	1.04	1.62	0.694
TCGAGTAGGTTAGTCAGGGCATTCAGCCAACATA	0.179	0.175	-0.126	0.121	-0.771	0.625	0.0481	0.99	1.13	0.992	1.73	1.72	0.0156	-0.832	0.613	0.173	0.204	0.135	0.35	0.484
GATACAGGGTCTAGGCCAGAGTACGCGTATTGAT	-0.772	-0.631	-0.516	-0.894	-1.47	-0.516	0.629	0.0439	-0.269	-0.108	-0.37	0.257	-1.76	-0.427	-0.543	-0.687	-0.433	-0.694	-0.222	0.0286
GCATATAGGTAATACAAGGTGAAAGTCCGATTGT	2.2	2.59	0.161	0.649	-0.271	1.68	1.37	1.36	0.636	0.931	4.15	3.2	1.3	0.902	0.296	0.502	0.135	0.993	0.75	0.523
ACTATCAGGCCAAGTTTGGGTCACTCAAACAAAG	0.363	0.344	-0.188	0.871	0.576	1.51	0.155	0.318	-0.0574	0.171	0.297	1.51	1.26	0.453	1	0.896	0.251	1.83	-0.177	2.12
GCTATTCGTTGAAAGGGCAACCGAATGATTCTCG	0.141	0.488	0.342	0.644	-0.0285	1.61	1.23	2.56	0.831	2.16	0.00432	0.413	0.733	0.234	0.801	0.591	-0.255	0.689	0.463	1.8
ATATGTAGGTTACATTCGGGTCATTCAGGCTATG	2.91	4.73	1.76	3.19	1.04	4.3	5.53	5.07	2.31	4.62	7.46	7.26	5.28	2.88	2.4	3.85	3.72	3.65	1.02	2.32
ATATGTAGGTTACATCCGGGTCATGCAGGCTATG	2.18	3.82	0.802	2.38	0.427	4.45	6.06	5.18	2.64	4.3	7.41	7.25	2.04	1.91	1.38	3.26	0.751	3.55	0.629	2.36
TCATATAGGTAAAAGGTGAAGGTCGGTGTGGTAA	1.92	1.85	0.375	2.08	0.359	5.23	9.08	8.43	8.12	8.44	5.58	5.14	1.14	0.439	1.92	2.15	1.34	3.07	1.51	2.28
TCTTGTAGATCAAGCGGGTTAAGAAAGCCTGAGT	0.257	0.0631	-0.461	0.225	-0.187	0.817	-0.599	1.1	2.23	1.81	1.69	0.202	-0.333	-0.182	-0.174	0.313	-0.037	0.0624	-0.21	0.093
ACAGACAGGTGAGTGAAGGTAACTGAGCTGGACG	0.439	-0.0639	-0.513	-0.288	-0.405	0.393	0.534	0.106	-0.146	-0.11	0.252	0.903	-0.468	-0.756	-0.197	0.0727	-0.00734	0.487	-0.0985	0.632
GCGACTGGGGCATCAGCTGGTTACCATAACTTAA	-0.422	-0.589	-0.452	0.296	-0.935	0.397	0.563	0.562	-0.565	0.127	3.64	3.01	-1.02	-0.691	-0.402	-0.444	-1.17	-0.536	-1.25	0.475
ACTATGAGTTGAGACGAGGGCAACCGATAGGTTG	1.25	0.578	-0.194	0.311	-0.0217	0.709	0.835	0.44	0.0728	0.0976	-0.225	0.397	0.408	-0.21	0.118	3.34	0.321	1.23	-0.00647	1.32
GCATCTAGGTAATACAAGGTGAAAGTCCGATTGT	1.09	1.15	0.539	0.383	-0.273	1.5	0.956	0.984	0.0503	0.572	4.35	3.42	0.512	0.835	0.218	0.368	-0.443	0.737	-0.154	0.5
ACTAGTTGGTCTGCTGAGGTCACACACAATTCGG	2.8	2.9	1.91	3.28	0.53	3.39	1.35	1.95	0.572	1.35	0.557	1.95	0.686	1.46	2.32	4.42	1.43	3.73	0.842	3.2
TCTAGTTGGTCAAATGTCACACACTCGAAATGCG	0.894	0.965	0.736	1.29	0.913	2.93	5.26	6.74	5.88	7.55	2.7	3.59	1.9	2.34	2.58	1.09	0.666	1.67	1.52	1.89
ACTCGGACGACAAAGGTCAGAGCTACGCCAGTGA	3.61	4.04	1.27	3.23	0.325	4.37	4.45	5.09	2.65	4.51	0.324	2.18	0.163	-0.0873	2.37	3.4	-0.377	4.48	0.552	4.17
